ChEMBL document CHEMBL4888484, “Replenishing the malaria drug discovery pipeline: Screening and hit evaluation of the MMV Hit Generation Library 1 (HGL1) against asexual blood stage Plasmodium falciparum ,using a nano luciferase reporter read-out” (2022)
About 540 (0.36%) of roughly 150,000 compounds showed an effect of 50% or more. What follows is part of a selection rich in strong results, with near analogues and random picks from the rest.

The compounds below were run on Plasmodium falciparum (assay: Primary screen in NF54 nanoGlo assay, in single point, at 2uM, 72h; a lower Z score goes with more inhibition). Conditions: timepoint 72 hour.
Type: functional, Erythrocyte
With `COc1cccc(C(=O)N2C[C@@H]3CC[C@H]2CN(Cc2c(C)noc2C)C3)c1` the “% Inhibition” value was 4% and the Z score was -0.53. In the case of `Oc1cccc(CN[C@H]2CCCc3occc32)c1Cl`, the “% Inhibition” value is reported as 78% and the Z score is reported as -12.81. With `Cc1ccc(CC[C@H]2Nc3ccccc3C(c3ccccc3)(c3ccccc3)O2)o1` the “% Inhibition” value was 81% and the Z score was -13.4. With `Cc1ccsc1-c1noc([C@H]2CCc3nccn3C2)n1` the “% Inhibition” value was -5% and the Z score was 0.62. With `O=C(NCc1ccco1)Nc1nccs1` the “% Inhibition” value was 1% and the Z score was -0.2. For `Cc1noc2ncnc(N3CCCC[C@H]3c3nccs3)c12`, the “% Inhibition” value was -7% and the Z score was 0.7. In the case of `Cc1cnn(C)c1CN1CCOC[C@H]1c1nc(-c2ccccc2)no1`, the “% Inhibition” value is reported as 16% and the Z score is reported as -2.06. For `COc1cccc(CN2C(=O)c3cc4ccc(OC)cc4n3C[C@@]2(C)C(=O)NC2CCCCCC2)c1`, the “% Inhibition” value was -12% and the Z score was 1.58. For `Cc1nn(CCO)c(C)c1[C@@H]1NCCc2[nH]cnc21`, the “% Inhibition” value was -16% and the Z score was 2.3. `CC(=O)Nc1ccc(-c2nc(-c3cccnn3)no2)c(C)c1` was tested, and the “% Inhibition” value was -22% and the Z score was 2.61. With `COc1cc(NC(=O)Cc2ccc(OC)c(OC)c2)ncn1` the “% Inhibition” value was 8% and the Z score was -1.51. With `Cc1cc(N(C)CCC2CC2)nc([C@H](C)N(C)CCC2CC2)n1` the “% Inhibition” value was 59% and the Z score was -9.38. In the case of `N[C@@H](c1ccc2c(c1)CCO2)c1cc(Cl)ccc1Cl`, the “% Inhibition” value is reported as 0% and the Z score is reported as -0.02. In the case of `Cn1c(-c2ccc(Cl)c(Cl)c2)c[n+](CC(=O)c2ccc(F)cc2)c1N`, the “% Inhibition” value is reported as 37% and the Z score is reported as -4.75. In the case of `COc1cc(C(c2c(C)n(C)n(-c3ccccc3)c2=O)c2c(C)n(C)n(-c3ccccc3)c2=O)c(Br)c(Br)c1OCc1ccccc1`, the “% Inhibition” value is reported as 35% and the Z score is reported as -0.45. With `Cc1nn(-c2nc3ccccc3[nH]2)c2c1[C@@H](c1cccnc1)CC(=O)N2` the “% Inhibition” value was 68% and the Z score was -14.32. With `Cc1ccc2c(c1)c1c(n2S(=O)(=O)c2ccc(C(C)(C)C)cc2)CCCN(C)C1` the “% Inhibition” value was 67% and the Z score was -13.88. For `Cc1ccc(-c2ncc(CN3CCCC4(C3)OCCO4)s2)o1`, the “% Inhibition” value was -5% and the Z score was 0.88. `Cn1ncc2c1CCCN(c1nccn3nc(C(F)(F)F)cc13)C2` was tested, and the “% Inhibition” value was -10% and the Z score was 1.44. `Fc1ccc([C@@H]2CCN2CCn2cc(Cl)cn2)cc1` was tested, and the “% Inhibition” value was 12% and the Z score was -1.59. `O=C(N[C@H]1CCc2[nH]c3ccc(Br)cc3c2C1)c1ccc(Cl)c(Cl)c1` was tested, and the “% Inhibition” value was -9% and the Z score was 1.26. For `CCOc1ccc2nc(CN(Cc3cnn(C)c3)C3CC3)ccc2c1`, the “% Inhibition” value was -7% and the Z score was 1.15. `O=C(Nc1ccc(-c2c3ccccc3c(-c3ccc(NC(=O)c4cccc5ccccc45)cc3)c3ccccc23)cc1)c1cccc2ccccc12` was tested, and the “% Inhibition” value was -8% and the Z score was 1.08. `COc1ccc(-c2ccnc(N[C@H]3CCN(C4CCOCC4)C3=O)n2)cc1` was tested, and the “% Inhibition” value was -13% and the Z score was 2.48. For `CCOCC1CCN(CCc2ccc3c(c2)CCO3)CC1`, the “% Inhibition” value was -4% and the Z score was 0.71. With `Oc1c2c(nc3ccccc13)CCCCC2` the “% Inhibition” value was 25% and the Z score was -3.15. In the case of `CC1=NN(c2ccccc2)C(=O)C12Cc1ccc(Cl)cc1N1CCCCC12` (stereo not drawn), the “% Inhibition” value is reported as 8% and the Z score is reported as -1.22. `COCc1ccc(CNCc2cc3cc(Cl)c(Cl)cc3[nH]2)cc1` was tested, and the “% Inhibition” value was -13% and the Z score was 1.44. In the case of `CC(C)[C@H]1CN(C(=O)c2nc(C(F)(F)F)n3c2CCCC3)CCN1`, the “% Inhibition” value is reported as -15% and the Z score is reported as 1.9. With `CCOC(=O)c1c(CN2CCCC2)n(C)c2cc(-c3cccnc3)c(O)c(Cn3ccnc3)c12` the “% Inhibition” value was 58% and the Z score was -10.36. For `O=C(NCCN1CCCCC1)c1n[nH]c2c1CCc1ccccc1-2`, the “% Inhibition” value was 52% and the Z score was -0.47. With `Fc1cc(Cl)ccc1OC[C@@H]1CCCN2CCCC[C@H]12` the “% Inhibition” value was 17% and the Z score was -2.29. With `N#Cc1ccccc1OCCN1CCS(=O)(=O)CC1` the “% Inhibition” value was -3% and the Z score was 0.38. `CN1CCC(Oc2nc3ccc(F)cc3o2)CC1` was tested, and the “% Inhibition” value was -11% and the Z score was 1.44. For `C[C@@H](NCCCn1ccnc1)c1ccc(Cl)cc1`, the “% Inhibition” value was -4% and the Z score was 0.5. With `COc1ccc(-c2nnc(-c3nc(NCc4ccc5c(c4)OCO5)c4ccccc4n3)o2)cc1` the “% Inhibition” value was -7% and the Z score was 1.27. In the case of `CCOc1ccccc1C(=O)N1CCC[C@](c2nnnn2CCC(C)C)(N(C)C)C1`, the “% Inhibition” value is reported as -2% and the Z score is reported as 0.29. For `Cc1onc(-c2ccccn2)c1C(=O)NC1CCCCC1`, the “% Inhibition” value was 12% and the Z score was -2.28. For `CCc1nc(C#N)cc(N2CCC[C@@H]2CS(C)(=O)=O)n1`, the “% Inhibition” value was -2% and the Z score was 0.21. In the case of `COc1ccc(OC)c2c(/C=C/c3c[nH]c4ccccc34)ccnc12`, the “% Inhibition” value is reported as -8% and the Z score is reported as 0.9. For `Cc1ccc(-c2nnc(-c3nc(NCc4ccc(F)cc4)c4ccccc4n3)o2)cc1`, the “% Inhibition” value was -11% and the Z score was 2.05. For `CN(CC(c1ccccc1)c1ccccc1)[C@H]1COC[C@@H]1O`, the “% Inhibition” value was -10% and the Z score was 1.87. With `COc1ccc(-c2nn3c(N4CCN(C)CC4)cc(C)nc3c2C)cc1OC` the “% Inhibition” value was -11% and the Z score was 2.19. With `COc1cc(CNC2CCCCCC2)ccc1OC[C@@H](O)CN1CCCCCC1` the “% Inhibition” value was 1% and the Z score was -0.22. `C[C@@H](NCc1ccc2c(c1)COC(C)(C)O2)c1cccc(O)c1` was tested, and the “% Inhibition” value was -21% and the Z score was 2.42. `Cc1nc(CC(=O)NC[C@H](O)COc2ccc(F)cc2)cs1` was tested, and the “% Inhibition” value was -3% and the Z score was 0.65. `C[C@H]1CCN(c2nc(-c3ccccn3)nc3c2CCC3)C1` was tested, and the “% Inhibition” value was 90% and the Z score was -12.13. `Cc1ccc(CN2CCC3(CC2)c2nc[nH]c2CCN3C(=O)C2CCC2)cc1C` was tested, and the “% Inhibition” value was -14% and the Z score was 1.47. In the case of `C[C@@H](C(=O)Nc1nccs1)N1CCCC1`, the “% Inhibition” value is reported as -4% and the Z score is reported as 0.56. With `Cc1ccc(NC(=O)c2cccc(F)c2)c(-c2nc3ccccc3nc2O)c1` the “% Inhibition” value was -15% and the Z score was 1.64. With `CCN(CC)C(=O)c1cnc2snc(C)c2c1N1CCC(C(=O)Nc2cc(F)ccc2F)CC1` the “% Inhibition” value was 6% and the Z score was -0.96. In the case of `CC(C)CNC(=O)c1[nH]cnc1C(=O)N1CCC(Cc2ccccc2)CC1`, the “% Inhibition” value is reported as 31% and the Z score is reported as -3.65. `Cc1ccccc1-c1oc(C)c(C)[n+]1[O-]` was tested, and the “% Inhibition” value was 2% and the Z score was -0.28. `CN(Cc1cnc2ccccc2c1)c1cnn(C)c1` was tested, and the “% Inhibition” value was 1% and the Z score was -0.16. For `Cc1nc(C(F)(F)F)c(CN(C)C[C@H]2CCOC2)s1`, the “% Inhibition” value was -8% and the Z score was 1.25. For `CC(C)ONC(=O)CCc1cccc(O)c1`, the “% Inhibition” value was -11% and the Z score was 1.21. With `O=C(CCn1c(=O)[nH]c2ccsc2c1=O)NCc1ccccc1` the “% Inhibition” value was 59% and the Z score was -1.7. In the case of `CC[n+]1c(/C=C/N(C)c2ccccc2)oc2ccc(-c3ccccc3)cc21`, the “% Inhibition” value is reported as 88% and the Z score is reported as -9.92. For `COCCCN(Cc1ccc(C(O)(c2ccc(OC)cc2)c2ccc(OC)cc2)o1)Cc1ccccc1OC`, the “% Inhibition” value was 3% and the Z score was -0.38. For `COc1nc(-c2cccc(C(=O)N3C[C@@H]4CC[C@H](C3)C(=O)N4)c2)ncc1F`, the “% Inhibition” value was 68% and the Z score was -12.2. With `CCC(C)(CC)[C@@](O)(C#CC[N+]1(Cc2ccccc2Cl)CCCCC1)c1ccccc1` the “% Inhibition” value was 39% and the Z score was -4.45. With `CCc1ccc(CN2CCC[C@H](c3ncc[nH]3)C2)nc1` the “% Inhibition” value was 65% and the Z score was -9.74. In the case of `CCc1cccc(NC(=O)N2CCN(c3nccs3)CC2)c1`, the “% Inhibition” value is reported as -2% and the Z score is reported as 0.21. In the case of `COc1cccc(NC(=O)Cn2c(C)ccc(NS(=O)(=O)c3ccc(C)cc3)c2=O)c1`, the “% Inhibition” value is reported as 74% and the Z score is reported as -9.85. `CNc1cc(C)nc(N2C[C@H](C)[C@@](O)(C3CC3)C2)n1` was tested, and the “% Inhibition” value was 7% and the Z score was -1.4. With `O=C(Nc1ccc(N2CCOCC2)cc1)[C@H]1CCN(c2cn[nH]c(=O)c2)C1` the “% Inhibition” value was -14% and the Z score was 1.91. For `COc1ccc(CCNc2nc(-c3ccc(OC)cc3)c3c(N)n(-c4ccc(OC)cc4)nc3n2)cc1`, the “% Inhibition” value was -13% and the Z score was 2.28. With `CC1CC(N)CCN1C(=O)c1cccc(-c2noc(C3CC3)n2)c1` (stereo not drawn) the “% Inhibition” value was 56% and the Z score was 0.5. In the case of `COCCN1C(=O)c2ccc(C(=O)NCc3ccncc3)cc2C1=O`, the “% Inhibition” value is reported as -3% and the Z score is reported as 0.39. `COc1ccc(-c2cc3nc(C)cc(N4CCC(C(=O)NCc5ccccc5)CC4)n3n2)cc1` was tested, and the “% Inhibition” value was 4% and the Z score was -0.42. With `FC(F)(F)c1cccc(Nc2c3ccccc3nc3ccccc23)c1` the “% Inhibition” value was 10% and the Z score was -0.85. In the case of `COc1ccnc(-c2cc(O)cc(CC[C@H]3CCCCN3)c2)n1`, the “% Inhibition” value is reported as -4% and the Z score is reported as 0.49. In the case of `Cc1ccc(S(=O)(=O)c2c(NS(=O)(=O)c3ccc(Cl)cc3)n(-c3cc(C)cc(C)c3)c3nc4ccccc4nc23)cc1`, the “% Inhibition” value is reported as -6% and the Z score is reported as 0.5. For `O=C(Nc1ccc(Br)cn1)c1ccc(-c2ccc(Cl)c(Cl)c2)o1`, the “% Inhibition” value was 31% and the Z score was -3.51. With `Fc1ccccc1N1CCN(C2CCN(Cc3c[nH]c4ccccc34)CC2)CC1` the “% Inhibition” value was 67% and the Z score was -0.71. `O=C(N[C@@H]1C[C@H]1C1CCCCC1)N1CCC(N2CCCCC2)C1` (stereo partly drawn) was tested, and the “% Inhibition” value was -9% and the Z score was 1.45. For `Cc1nc2ccccn2c(=O)c1CCN[C@@H](C)c1cccc(-n2cccn2)c1`, the “% Inhibition” value was 0% and the Z score was 0.05. With `O=C(CCS(=O)(=O)c1ccccc1)N1CC[C@H](Oc2cc(C(F)(F)F)ccn2)C1` the “% Inhibition” value was -6% and the Z score was 1.09. `Nc1n[nH]c(-c2ccc(Br)o2)n1` was tested, and the “% Inhibition” value was 4% and the Z score was -0.5. With `O=C(COc1ccc(Cl)cc1)N1CC(=O)N2CCc3ccccc3[C@@H]2C1` the “% Inhibition” value was -8% and the Z score was 1.08. For `O=C1C2CCCCN2C(=O)N1CC(O)COc1ccc(F)cc1` (stereo not drawn), the “% Inhibition” value was -5% and the Z score was 0.77. With `COc1cc(CN2C(=O)C(C)C(C)C2=O)ccn1` (stereo not drawn) the “% Inhibition” value was -12% and the Z score was 1.96. For `O=C(N[C@H]1C[C@@H]2C[C@H]1N(C(=O)c1ccccc1C(F)(F)F)C2)c1cccnc1`, the “% Inhibition” value was 35% and the Z score was -3.96. With `COc1ccc([C@@H]2C=C(c3ccc(Cl)cc3)N=C3NC(NC(=O)c4ccccc4OC)=NN32)cc1` the “% Inhibition” value was 96% and the Z score was -8.52.
